PubChem BioAssay AID893 (National Center for Advancing Translational Sciences (NCATS), 2007)
Screen size: about 75,000 compounds; about 5,700 (7.6%) were called active. Not shown: some 7% with an inconclusive outcome. Calls come from the whole dose curve; as a rule, active = well fitted inhibition curve with a large enough effect; inconclusive = small, poorly fitted or top-dose-only effect; inactive = no such curve, though single readings can be large or run the other way. The entries come from a sample that favours actives as a whole. Entries that show only a call come without a potency.

target: 3-hydroxyacyl-CoA dehydrogenase type-2 (Homo sapiens) (UniProt Q99714); test: qHTS Assay for Inhibitors of HSD17B4, hydroxysteroid (17-beta) dehydrogenase 4; conditions: recombinant HSD17B10, NADH fluorescence kinetic; series mostly up to 57.1 µM;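 note: the protocol describes HADH2 (HSD17B10) and not the HSD17B4 of the title; nearly all actives have a fitted effect of over 70% in size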
In short: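 Enzyme plus compound, 15 min room temperature; substrate mix added (NAD+ 1 mM, beta-hydroxybutyryl-CoA 90 uM final); plates read kinetically for NADH fluorescence. HADH2 was His-tagged, E. coli-derived, 20 nM.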
Potency is the fitted concentration of half-maximal effect.

For O=c1cc(CO)oc(CN2CCC(Cc3ccccc3)CC2)c1O, which Potency is on record?
Its Potency is “inactive”.

How did the Potency turn out when CCOc1ccccc1NC(=O)C1CCC(CNc2c(N3CCOCC3)c(=O)c2=O)CC1 (centres undefined) was run?
Its Potency is “inactive”.

Which Potency does the source give for COc1ccc2[nH]cc(CCNc3nc(-c4cccc(NS(C)(=O)=O)c4)nc4ccccc34)c2c1 here?
The Potency was “inactive”.

Which Potency does the source give for COc1cc2[nH]c(=O)n(CCC(=O)NC3CCN(Cc4ccccc4)CC3)c(=O)c2cc1OC here?
Its Potency is “inactive”.

For O=C(Nc1ccc(Cl)cc1)c1ccsn1, which Potency is on record?
Its Potency is “inactive”.

O=C(Cn1nnc(-c2ccccc2)n1)NCc1ccc2c(c1)OCO2 was tested. Which Potency did it give?
Its Potency is “inactive”.

For CC(=O)c1c(N2CCOCC2)nc(=S)n(Cc2ccccc2)c1C, which Potency is on record?
The Potency was “inactive”.

Which activity change, negative = inhibition does the source give for CC(C)(C)c1ccc(OC2C=CC(C#Cc3ccccc3)OC2CO)cc1 (centres undefined) here?
The activity change, negative = inhibition was -6.55% [at 11.4 µM] (inactive).

O=C1NC(=O)[C@@](Cc2ccccc2)(c2cccnc2)N1 was tested. Which activity change, negative = inhibition did it give?
The activity change, negative = inhibition was -1.35% [at 11.4 µM] (inactive).

Which Potency does the source give for CC(C)c1ccc(-c2nn[nH]n2)cc1 here?
Its Potency is “inactive”.

Cc1ccc(C(=O)N2CCCCCC2)cc1Br was tested. Which Potency did it give?
The Potency was “inactive”.

How did the Potency turn out when CCOc1nc(-c2ccc(OC)cc2)ccc1-c1noc(-c2cc(OC)c(OC)c(OC)c2)n1 was run?
The Potency was 3.16 µM (active).

Which Potency does the source give for CCc1nc2oc3ccccc3c(=O)c2c(=O)n1Cc1ccc(OC)cc1 here?
The Potency was “inactive”.

How did the Potency turn out when Cc1cc(NC(=O)COC(=O)c2ccc(F)c(S(=O)(=O)N3CCOCC3)c2)no1 was run?
The Potency was “inactive”.

With O=C(NC1CCCCC1)C1CCCN(S(=O)(=O)c2cccs2)C1 (centres undefined) as the compound, how does the Potency read?
The Potency was “inactive”.

How did the Potency turn out when Cc1cnc(CNc2nc(-c3cccnc3)nc3ccccc23)cn1 was run?
The Potency was “inactive”.

With Cc1cc(NCc2ccco2)n2c(nc3ccccc32)c1C#N as the compound, how does the Potency read?
Its Potency is 3.16 µM (active).

For COC(=O)Cc1nc2ccccc2[nH]1, which Potency is on record?
The Potency was “inactive”.

With CC1(C)C(=O)C2(CCCCC2)C(=O)OC1c1cccs1 (centres undefined) as the compound, how does the Potency read?
Its Potency is “inactive”.

CCC(=O)N1CCN=C1SCc1ccc(F)cc1 was tested. Which Potency did it give?
Its Potency is “inactive”.

Which Potency does the source give for CC(=O)N(CN1C(=O)C2CC=CCC2C1=O)c1cccc(Cl)c1 (centres undefined) here?
The Potency was “inactive”.

With CCC1=C(OC(=O)N(CC)CC)N2C(=O)OC(=NCC3CC3)[C@]2(C)[C@H]2C1=CC[C@H]1C(=O)N(CC(=O)OC)C(=O)[C@H]12 as the compound, how does the Potency read?
The Potency was “inactive”.

Which Potency does the source give for Oc1cc2c(cc1O)CN(C(=S)NCCc1ccc(Cl)cc1)CCC2 here?
The Potency was 15.8 µM (active).

Which Potency does the source give for Cn1c(=O)n(C)c2cc(C(=O)Nc3ccc4c(c3)OCO4)ccc21 here?
The Potency was “inactive”.

Which Potency does the source give for CCCCCNC(=O)Cc1ccc(OC)cc1 here?
Its Potency is “inactive”.

With OC(COc1ccccc1)Cn1cc(Br)cn1 (centres undefined) as the compound, how does the Potency read?
Its Potency is “inactive”.

Which Potency does the source give for N#Cc1nc(-c2ccc(OCc3ccccc3)cc2)oc1NCCCN1CCOCC1 here?
The Potency was 25.1 µM (active).

Which Potency does the source give for CSc1ccc(Cl)c(C(=O)OCC(=O)N2CC(C)OC(C)C2)c1 (centres undefined) here?
The Potency was “inactive”.

For C#CCC(C(=O)OC)(C(=O)OC)C(C[N+](=O)[O-])c1ccccc1 (centres undefined), which activity change, negative = inhibition is on record?
The activity change, negative = inhibition was -8.6% [at 11.4 µM] (inactive).
